By inhibition is commonly meant the drop in the measured response relative to a control, in per cent.

Each structure is given as a SMILES string.

Inhibition data for 1 molecule are collected here from ChEMBL document CHEMBL1961873, “Compounds: GSK PKIS; Assays: Nanosyn kinase panel” (2012).

The target of assay [1] is Sphingosine kinase 1 (Homo sapiens) (UniProt Q9NYA1). Particulars: at 1 µM.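 Further: mean SPHK1 inhibition value reported from the GSK PKIS kinase panel screen.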
The target of assay [2] is T1, Sphingosine kinase 2 (Homo sapiens) (UniProt Q9NRA0).
T1 sequence (whole entry): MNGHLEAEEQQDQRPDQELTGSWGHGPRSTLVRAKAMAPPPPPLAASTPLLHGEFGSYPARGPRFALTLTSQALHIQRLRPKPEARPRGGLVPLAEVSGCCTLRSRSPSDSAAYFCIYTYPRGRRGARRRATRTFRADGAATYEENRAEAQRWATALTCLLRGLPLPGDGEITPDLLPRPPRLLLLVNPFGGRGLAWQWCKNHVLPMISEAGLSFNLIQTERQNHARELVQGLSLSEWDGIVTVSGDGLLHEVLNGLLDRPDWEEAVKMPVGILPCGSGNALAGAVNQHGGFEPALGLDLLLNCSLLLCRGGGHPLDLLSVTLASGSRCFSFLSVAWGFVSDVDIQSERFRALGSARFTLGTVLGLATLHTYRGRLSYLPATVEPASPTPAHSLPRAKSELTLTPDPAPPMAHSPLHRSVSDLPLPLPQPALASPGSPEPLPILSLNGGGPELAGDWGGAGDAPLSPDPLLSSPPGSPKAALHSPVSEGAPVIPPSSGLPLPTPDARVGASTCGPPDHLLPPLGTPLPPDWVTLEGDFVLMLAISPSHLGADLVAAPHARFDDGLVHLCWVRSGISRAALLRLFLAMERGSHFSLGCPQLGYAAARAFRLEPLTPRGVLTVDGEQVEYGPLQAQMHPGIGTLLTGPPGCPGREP
Particulars: at 0.1 µM.

The target of assay [3] is T1, Sphingosine kinase 2 (Homo sapiens). Particulars: at 1 µM.
Assay [4] addresses Casein kinase II subunit alpha (Homo sapiens) (UniProt P68400). The settings on record: at 0.1 µM.
For assay [5] the target is unchanged. The settings on record: at 1 µM.
The target in assay [6] is T2, Inhibitor of nuclear factor kappa-B kinase subunit alpha (Homo sapiens) (UniProt O15111).
T2 sequence (whole entry): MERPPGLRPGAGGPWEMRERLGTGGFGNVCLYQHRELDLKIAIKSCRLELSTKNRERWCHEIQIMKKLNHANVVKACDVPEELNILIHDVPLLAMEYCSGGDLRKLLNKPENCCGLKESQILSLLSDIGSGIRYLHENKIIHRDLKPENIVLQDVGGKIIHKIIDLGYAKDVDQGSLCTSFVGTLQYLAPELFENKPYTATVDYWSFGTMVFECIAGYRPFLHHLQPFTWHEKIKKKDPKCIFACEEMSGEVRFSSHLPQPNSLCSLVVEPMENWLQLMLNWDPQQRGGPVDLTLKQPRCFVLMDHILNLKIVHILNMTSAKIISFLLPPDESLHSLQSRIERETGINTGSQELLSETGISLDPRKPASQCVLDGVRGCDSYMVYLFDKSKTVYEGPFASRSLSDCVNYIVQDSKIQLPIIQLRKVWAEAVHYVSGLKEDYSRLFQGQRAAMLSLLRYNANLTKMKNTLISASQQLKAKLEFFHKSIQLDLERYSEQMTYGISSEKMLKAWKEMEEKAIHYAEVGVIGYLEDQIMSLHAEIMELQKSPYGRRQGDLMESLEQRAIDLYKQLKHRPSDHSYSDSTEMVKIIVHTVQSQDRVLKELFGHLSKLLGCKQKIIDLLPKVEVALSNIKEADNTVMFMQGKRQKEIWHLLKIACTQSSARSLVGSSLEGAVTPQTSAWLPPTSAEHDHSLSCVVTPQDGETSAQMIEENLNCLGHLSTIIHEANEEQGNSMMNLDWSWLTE
Particulars: at 0.1 µM.

In assay [7] the target is T2, Inhibitor of nuclear factor kappa-B kinase subunit alpha (Homo sapiens). The settings on record: at 1 µM.
In assay [8] the target is T3, Inhibitor of nuclear factor kappa-B kinase subunit beta (Homo sapiens) (UniProt O14920).
T3 sequence (whole entry): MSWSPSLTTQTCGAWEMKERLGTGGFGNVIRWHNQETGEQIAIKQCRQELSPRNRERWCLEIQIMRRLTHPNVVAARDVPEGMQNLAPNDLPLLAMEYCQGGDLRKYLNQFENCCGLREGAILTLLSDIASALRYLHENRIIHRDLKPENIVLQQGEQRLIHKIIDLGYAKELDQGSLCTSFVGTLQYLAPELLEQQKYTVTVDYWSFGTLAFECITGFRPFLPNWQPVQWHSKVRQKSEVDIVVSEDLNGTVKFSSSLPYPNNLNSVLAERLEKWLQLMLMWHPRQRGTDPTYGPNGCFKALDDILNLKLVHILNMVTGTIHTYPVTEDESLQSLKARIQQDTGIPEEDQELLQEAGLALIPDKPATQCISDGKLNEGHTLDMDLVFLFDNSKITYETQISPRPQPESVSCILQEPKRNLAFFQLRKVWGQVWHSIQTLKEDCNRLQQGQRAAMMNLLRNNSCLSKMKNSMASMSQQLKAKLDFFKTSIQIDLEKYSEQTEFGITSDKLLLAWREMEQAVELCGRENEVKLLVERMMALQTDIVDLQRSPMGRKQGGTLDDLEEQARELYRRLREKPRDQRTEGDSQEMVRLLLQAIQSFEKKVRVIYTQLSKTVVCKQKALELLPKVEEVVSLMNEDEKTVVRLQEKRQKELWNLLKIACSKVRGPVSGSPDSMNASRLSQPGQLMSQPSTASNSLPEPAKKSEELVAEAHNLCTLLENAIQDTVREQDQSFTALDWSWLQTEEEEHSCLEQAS
The settings on record: at 0.1 µM.

The target in assay [9] is T3, Inhibitor of nuclear factor kappa-B kinase subunit beta (Homo sapiens). Particulars: at 1 µM.
For assay [10], the target named is T4, Inhibitor of nuclear factor kappa-B kinase subunit epsilon (Homo sapiens) (UniProt Q14164).
T4 sequence (whole entry): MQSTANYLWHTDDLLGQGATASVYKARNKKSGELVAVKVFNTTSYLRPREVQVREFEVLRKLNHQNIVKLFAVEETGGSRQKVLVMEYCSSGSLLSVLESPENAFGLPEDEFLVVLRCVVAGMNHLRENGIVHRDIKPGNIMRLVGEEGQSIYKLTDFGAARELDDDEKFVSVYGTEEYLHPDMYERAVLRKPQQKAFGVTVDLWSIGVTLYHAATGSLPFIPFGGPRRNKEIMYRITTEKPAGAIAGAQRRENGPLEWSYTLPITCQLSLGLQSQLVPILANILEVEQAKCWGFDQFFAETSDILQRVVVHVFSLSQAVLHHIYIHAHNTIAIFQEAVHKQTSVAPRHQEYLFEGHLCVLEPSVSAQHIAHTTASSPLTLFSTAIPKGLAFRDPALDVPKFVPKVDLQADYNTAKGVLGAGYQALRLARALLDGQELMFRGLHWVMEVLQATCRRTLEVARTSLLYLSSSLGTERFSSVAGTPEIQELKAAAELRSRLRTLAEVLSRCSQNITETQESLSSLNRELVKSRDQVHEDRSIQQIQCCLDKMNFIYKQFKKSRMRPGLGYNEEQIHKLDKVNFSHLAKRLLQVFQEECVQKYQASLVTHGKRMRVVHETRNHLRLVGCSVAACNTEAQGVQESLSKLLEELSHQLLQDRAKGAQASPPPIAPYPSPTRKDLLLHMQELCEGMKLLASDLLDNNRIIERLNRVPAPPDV
Particulars: at 0.1 µM.

Assay [11] has as its target T4, Inhibitor of nuclear factor kappa-B kinase subunit epsilon (Homo sapiens). Particulars: at 1 µM.
Assay [12] has as its target T5, Serine/threonine-protein kinase Nek1 (Homo sapiens) (UniProt Q96PY6).
T5 sequence (whole entry): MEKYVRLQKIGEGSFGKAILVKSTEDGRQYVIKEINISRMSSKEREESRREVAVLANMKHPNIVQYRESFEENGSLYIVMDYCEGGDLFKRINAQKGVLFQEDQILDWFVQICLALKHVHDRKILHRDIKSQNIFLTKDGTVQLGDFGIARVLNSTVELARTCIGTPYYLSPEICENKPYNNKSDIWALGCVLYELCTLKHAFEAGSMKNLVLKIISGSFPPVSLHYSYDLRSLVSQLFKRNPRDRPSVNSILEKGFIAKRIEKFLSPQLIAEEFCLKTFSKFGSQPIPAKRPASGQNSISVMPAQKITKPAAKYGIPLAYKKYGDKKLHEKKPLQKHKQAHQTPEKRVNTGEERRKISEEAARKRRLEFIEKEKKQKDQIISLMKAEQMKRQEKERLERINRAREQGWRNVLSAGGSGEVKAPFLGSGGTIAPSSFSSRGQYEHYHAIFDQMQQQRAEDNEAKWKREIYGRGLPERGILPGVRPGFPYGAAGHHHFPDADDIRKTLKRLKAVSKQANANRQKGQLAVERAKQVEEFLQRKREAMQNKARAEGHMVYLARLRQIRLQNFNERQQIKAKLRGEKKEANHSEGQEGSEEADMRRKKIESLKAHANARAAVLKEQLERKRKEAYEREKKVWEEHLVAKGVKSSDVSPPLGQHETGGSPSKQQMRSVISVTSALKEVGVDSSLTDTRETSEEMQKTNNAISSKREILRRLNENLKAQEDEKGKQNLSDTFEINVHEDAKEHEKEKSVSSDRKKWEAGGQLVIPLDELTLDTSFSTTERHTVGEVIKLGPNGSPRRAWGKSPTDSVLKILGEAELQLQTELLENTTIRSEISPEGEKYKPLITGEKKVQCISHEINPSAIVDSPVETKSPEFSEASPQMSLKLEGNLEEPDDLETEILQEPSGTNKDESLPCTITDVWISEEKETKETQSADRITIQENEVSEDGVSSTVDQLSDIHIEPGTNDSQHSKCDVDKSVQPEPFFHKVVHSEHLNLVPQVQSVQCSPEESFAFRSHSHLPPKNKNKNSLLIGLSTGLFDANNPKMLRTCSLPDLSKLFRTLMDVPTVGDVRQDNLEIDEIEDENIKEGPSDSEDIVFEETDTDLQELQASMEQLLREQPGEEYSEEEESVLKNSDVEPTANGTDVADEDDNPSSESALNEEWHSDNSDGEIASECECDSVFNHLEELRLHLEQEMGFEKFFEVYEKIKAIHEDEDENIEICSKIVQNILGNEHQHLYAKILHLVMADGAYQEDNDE
The settings on record: at 0.1 µM.

The target of assay [13] is T5, Serine/threonine-protein kinase Nek1 (Homo sapiens). Particulars: at 1 µM.
For assay [14], the target named is T6, Serine/threonine-protein kinase Nek2 (Homo sapiens) (UniProt P51955).
T6 sequence (whole entry): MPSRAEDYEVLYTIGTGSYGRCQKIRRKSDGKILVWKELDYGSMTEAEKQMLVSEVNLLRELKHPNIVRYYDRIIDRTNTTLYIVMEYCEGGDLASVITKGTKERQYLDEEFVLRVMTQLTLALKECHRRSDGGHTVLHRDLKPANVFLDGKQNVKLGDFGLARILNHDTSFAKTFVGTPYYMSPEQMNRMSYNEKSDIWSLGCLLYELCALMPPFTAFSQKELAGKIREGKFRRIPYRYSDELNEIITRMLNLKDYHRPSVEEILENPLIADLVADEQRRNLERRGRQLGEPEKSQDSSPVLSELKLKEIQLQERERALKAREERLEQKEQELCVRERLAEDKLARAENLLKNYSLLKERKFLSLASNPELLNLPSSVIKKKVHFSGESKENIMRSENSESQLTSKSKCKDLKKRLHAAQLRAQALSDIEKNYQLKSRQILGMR
Particulars: at 0.1 µM.

For assay [15], the target named is T6, Serine/threonine-protein kinase Nek2 (Homo sapiens). Particulars: at 1 µM.
The target in assay [16] is Serine/threonine-protein kinase Nek6 (Homo sapiens) (UniProt Q9HC98). Particulars: at 0.1 µM.
Chain of Serine/threonine-protein kinase Nek6 (Homo sapiens) (Q9HC98 whole entry): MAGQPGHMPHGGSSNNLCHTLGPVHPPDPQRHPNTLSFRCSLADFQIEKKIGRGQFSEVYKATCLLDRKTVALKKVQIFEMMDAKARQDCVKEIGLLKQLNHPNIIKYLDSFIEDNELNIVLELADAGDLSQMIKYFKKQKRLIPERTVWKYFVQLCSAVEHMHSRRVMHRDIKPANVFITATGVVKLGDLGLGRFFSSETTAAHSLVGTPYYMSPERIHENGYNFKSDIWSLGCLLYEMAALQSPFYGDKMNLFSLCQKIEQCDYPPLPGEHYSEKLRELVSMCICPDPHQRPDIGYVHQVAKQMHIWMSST
For assay [17] the target is unchanged. Particulars: at 1 µM.
For assay [18], the target named is Serine/threonine-protein kinase Nek7 (Homo sapiens) (UniProt Q8TDX7). The settings on record: at 0.1 µM.
Chain of Serine/threonine-protein kinase Nek7 (Homo sapiens) (Q8TDX7 whole entry, looked up): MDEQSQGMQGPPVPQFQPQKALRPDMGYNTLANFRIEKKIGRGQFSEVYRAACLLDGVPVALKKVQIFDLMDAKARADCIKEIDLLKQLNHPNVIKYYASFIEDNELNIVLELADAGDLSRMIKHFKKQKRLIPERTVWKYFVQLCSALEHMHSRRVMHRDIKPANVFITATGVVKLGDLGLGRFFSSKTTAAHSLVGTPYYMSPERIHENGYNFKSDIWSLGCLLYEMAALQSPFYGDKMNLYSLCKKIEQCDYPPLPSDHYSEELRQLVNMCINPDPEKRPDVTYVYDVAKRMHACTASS
The target is the same in assay [19]. The settings on record: at 1 µM.
Assay [20] has as its target T7, Serine/threonine-protein kinase Nek9 (Homo sapiens) (UniProt Q8TD19).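 Further: reported value is the mean percent inhibition of NEK9.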
T7 sequence (whole entry): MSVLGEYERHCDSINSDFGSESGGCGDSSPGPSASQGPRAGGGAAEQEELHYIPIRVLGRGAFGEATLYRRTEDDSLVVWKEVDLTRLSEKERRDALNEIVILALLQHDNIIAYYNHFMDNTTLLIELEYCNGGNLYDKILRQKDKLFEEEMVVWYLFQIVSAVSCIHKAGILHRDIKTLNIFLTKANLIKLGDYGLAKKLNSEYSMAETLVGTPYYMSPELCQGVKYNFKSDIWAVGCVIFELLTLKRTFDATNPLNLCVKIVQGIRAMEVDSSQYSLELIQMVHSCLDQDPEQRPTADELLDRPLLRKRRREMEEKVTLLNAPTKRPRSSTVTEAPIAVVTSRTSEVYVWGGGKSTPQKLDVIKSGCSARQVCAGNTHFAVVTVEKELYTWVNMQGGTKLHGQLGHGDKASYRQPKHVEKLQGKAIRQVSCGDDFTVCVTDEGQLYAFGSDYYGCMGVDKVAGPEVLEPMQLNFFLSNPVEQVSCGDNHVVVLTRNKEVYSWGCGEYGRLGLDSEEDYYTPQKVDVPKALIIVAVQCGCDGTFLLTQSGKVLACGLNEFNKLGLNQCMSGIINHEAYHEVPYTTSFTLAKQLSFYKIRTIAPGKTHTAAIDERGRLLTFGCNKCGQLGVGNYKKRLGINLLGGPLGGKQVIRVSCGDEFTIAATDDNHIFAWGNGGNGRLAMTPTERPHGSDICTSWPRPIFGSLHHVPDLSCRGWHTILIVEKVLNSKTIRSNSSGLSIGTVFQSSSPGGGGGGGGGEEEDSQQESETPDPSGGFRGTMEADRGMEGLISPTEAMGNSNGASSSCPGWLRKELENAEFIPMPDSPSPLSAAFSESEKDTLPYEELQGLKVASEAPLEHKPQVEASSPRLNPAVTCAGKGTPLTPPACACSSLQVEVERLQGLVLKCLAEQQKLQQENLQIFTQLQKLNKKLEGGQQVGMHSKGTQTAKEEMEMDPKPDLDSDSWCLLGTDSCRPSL
Particulars: at 0.1 µM.

Chain of Casein kinase II subunit alpha (Homo sapiens) (P68400 whole entry, looked up): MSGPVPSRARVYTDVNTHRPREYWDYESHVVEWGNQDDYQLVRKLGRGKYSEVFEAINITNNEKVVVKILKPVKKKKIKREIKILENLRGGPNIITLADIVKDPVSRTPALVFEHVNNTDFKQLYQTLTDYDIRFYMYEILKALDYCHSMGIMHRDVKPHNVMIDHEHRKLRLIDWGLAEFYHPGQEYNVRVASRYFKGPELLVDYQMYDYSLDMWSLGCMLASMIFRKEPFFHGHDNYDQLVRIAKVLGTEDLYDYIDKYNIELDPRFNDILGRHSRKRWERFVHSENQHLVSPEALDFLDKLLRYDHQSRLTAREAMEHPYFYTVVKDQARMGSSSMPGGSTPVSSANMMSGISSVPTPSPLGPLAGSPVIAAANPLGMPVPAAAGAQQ
Chain of Sphingosine kinase 1 (Homo sapiens) (Q9NYA1 whole entry): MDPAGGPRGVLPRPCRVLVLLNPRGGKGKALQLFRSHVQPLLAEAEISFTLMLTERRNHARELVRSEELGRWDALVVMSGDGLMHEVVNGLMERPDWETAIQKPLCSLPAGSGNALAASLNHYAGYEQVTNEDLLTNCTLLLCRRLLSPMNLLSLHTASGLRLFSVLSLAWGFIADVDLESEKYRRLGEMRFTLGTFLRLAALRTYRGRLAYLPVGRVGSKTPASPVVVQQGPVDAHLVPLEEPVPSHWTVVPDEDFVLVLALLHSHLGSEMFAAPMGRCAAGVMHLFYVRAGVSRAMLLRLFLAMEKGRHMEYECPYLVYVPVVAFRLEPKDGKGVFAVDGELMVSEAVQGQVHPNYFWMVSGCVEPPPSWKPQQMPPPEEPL

As for `CCCNc1cccc(-n2ncc3c(N/N=C/c4ccncc4)ncnc32)c1`, the inhibition in assay [1] was -3.91%; in assay [2] it was -0.44%; in [3], 1.31%; in [4] it was 1.7%; in assay [5] it was 14.1%; in assay [6], 5.25%. The inhibition stood at 0.68% in assay [7]; 0.62% in assay [8]; 3.19% in assay [9]; 5.27% in assay [10]; 13.4% in assay [11]; 0.28% in [12]. Further, the inhibition was 7.87% in assay [13]; -1.07% in [14]; 0.85% in assay [15]; 4.08% in assay [16]; 2.63% in [17]; -1.02% in assay [18]. Further, the inhibition is -0.91% in assay [19] and 1.01% in [20].
